# Rows were chosen to be rich in hits. Some 9.5% of all compounds tested hit in one or more screens of this group.
# NS1 inh: qHTS Assay for Inhibitors of Influenza NS1 Protein Function; hit rate 0.4% among 270,000; Potency, µM (series often up to 46.1 µM), inactives show top-dose activity, positive = more growth; AID 2326, 2010; calls by dose curve; note: actives are rising curves; nearly all actives have a fitted effect of over 50% in size
#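 In this qHTS, NS1 from influenza A is expressed in budding yeast, where it slows growth. Cells are switched from glucose to 2% galactose medium (pH 6.0, -URA), treated with compound, and growth recovery is read at OD600.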
# Pf growth 96h: Primary qHTS for delayed death inhibitors of the malarial parasite plastid, 96 hour incubation | P. falciparum luciferase reporter growth, 96 h | Potency, µM (top dose mostly 28.7 µM), without a hit: at the highest dose activity change, negative = inhibition, usual class: inhibitors | hit rate 6.9% among 320,000 | AID 504834, 2011; note: % is set by controls: 0 for no effect and ±100 for the full control effect
#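 Luminescence readout: decreased luciferase signal marks inhibited growth of reporter-expressing P. falciparum in infected red cells (2% hematocrit, 0.05% parasitemia final), exposed to compound two generations (96 h, 37 C, 5% CO2).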
# SARS PLP yeast: qHTS of Yeast-based Assay for SARS-CoV PLP; S. cerevisiae expressing SARS-CoV PLpro, growth rescue; Potency, µM (series often up to 32.9 µM), for inactives: at the highest dose activity, positive = growth rescue, usual class: activators; hit rate 0.19% among 330,000; AID 485353, 2010; calls by dose curve; note: 0% is about no effect; nearly all actives have a fitted effect of over 55% in size
# Pf growth 48h: Primary qHTS for delayed death inhibitors of the malarial parasite plastid, 48 hour incubation; hit rate 5.9% among 310,000; P. falciparum luciferase growth in erythrocytes, 48 h; Potency, µM (series often up to 28.7 µM), inactives show at the top dose activity change, negative = inhibition, usual class: inhibitors; note: % is set by controls: 0 for no effect and ±100 for the full control effect
#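 Cell-based growth assay: transgenic P. falciparum expressing firefly luciferase, cultured in red cells within RPMI 1640 containing 0.5% w/v Albumax, 24 mM bicarbonate and gentamycin. A drop in luciferase activity indicates inhibition.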
# RE007 growth inh: qHTS Assay for Inhibitors of the HIV-1 protein Vpr | Potency, µM (highest dose often 92.2 µM), inactives show at the top dose activity change, negative = less growth, hits mostly inhibitors | hit rate 0.21% among 360,000 | AID 651644, 2012 | S. pombe RE007 Vpr strain, BacTiter-Glo ATP luminescence, 24 h; active = well fitted falling curve with a large enough effect; inconclusive = small, poorly fitted or top-dose-only effect; inactive = no such curve, though single readings can be large or run the other way; note: % is set by controls: 0 for no effect and ±100 for the full control effect; nearly all actives have a fitted effect of over 50% in size
#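 Fission yeast RE007 carrying one integrated HIV-1 vpr copy, seeded at OD 0.01 in PMG+AL medium with 23 nL pinned compound. Grown 24 h at 30 degrees; viability read by BacTiter-Glo luminescence after 5 min.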
# Starred values were filed as active, the others as inactive; i = inactive; ? = inconclusive; / = no result shown; [ ] = dose if it differs, or a comment. Unless noted, calls come from the whole dose curve; as a rule, active = well fitted inhibition curve with a large enough effect; inconclusive = small, poorly fitted or top-dose-only effect, or another doubt; inactive = no such curve, though single readings can be large or run the other way. Potency is the fitted concentration of half-maximal effect.
SMILES,NS1 inh,Pf growth 96h,SARS PLP yeast,Pf growth 48h,RE007 growth inh
CCCCCn1c(SCc2cccc(C)c2)nc2c1c(=O)[nH]c(=O)n2C,?,9.3µM*,0%,?,8%
COc1ccc2[nH]cc(C(=O)NCCc3ccccc3)c(=O)c2c1,29%,-7%,-10%,4%,5%
CCOc1ccc(N(CC(=O)Nc2ccc(OC)cc2)C2=NC3CS(=O)(=O)CC3S2)cc1 (stereo not drawn),7%,13µM*,-1%,6%,-7%
Cc1cc(C(C)(C)C)cc(C)c1Cn1c2[n+](c3ccc(C(F)(F)F)cc31)CCCCC2,4%,?,-10%,3.3µM*,-9%
Cc1ccc(C(=O)N2CCCC2)cc1S(=O)(=O)N1CCCCC1,-2%,-20%,-4%,2%,0%
CC(=O)Nc1ccc(C(=O)N/N=C/c2cccnc2)cc1,7%,3.7µM*,1%,0%,10%
COc1cccc(C(=O)NCc2ccco2)c1,7%,10µM*,1%,0%,-4%
COc1cccc(CN(C(=O)c2ccco2)C(C(=O)NC2CCCC2)c2cccnc2)c1 (stereo not drawn),-4%,7%,3%,-6%,9%
CCn1c(SCC(=O)Nc2sccc2C(N)=O)nnc1C1CC1,/,3%,-8%,9%,-7%
COC(=O)C1=C(C)N(Cc2ccccc2)C(=NCc2ccc(OC)cc2)N[C@H]1c1ccccc1,0%,-4%,6%,?,-16%
O=C(Nc1ccc(Cl)cc1)c1ccc(OCC2CCCO2)cc1 (stereo not drawn),-2%,i,-2%,196%,6%
O=C(NCC(c1ccco1)N1CCCC1)c1ccccc1F (stereo not drawn),0%,/,-2%,4%,0%
O=C1N=C(N2CCN(c3ccccc3)CC2)S/C1=C/c1cccs1,9%,13µM*,-17%,-17%,5%
Cc1cccc(COCC(Cc2ccccc2)N2CCN(C(=O)c3cccc(C)c3)CCC2=O)c1 (stereo not drawn),-14%,?,6%,13µM*,7%
Cc1c(/C(O)=C2\C(=O)C(=O)N(CCN(C)C)C2c2cccs2)cnn1-c1ccccc1 (stereo not drawn),-3%,13µM*,1%,8%,-3%
COc1ccc(-n2ncc3c2CC(C)(C)CC3NC(=O)c2ocnc2C)cc1 (stereo not drawn),-7%,-14%,7%,?,1%
CC(C)c1nnc(NC(=O)CCC(=O)NCC2CCCO2)s1 (stereo not drawn),-9%,2.1µM*,0%,3%,-20%
CCN(CC)c1ccc(S(=O)(=O)N2CCOCC2)cc1NC(=O)CN1C(=O)NC2(CCCC2)C1=O,-6%,?,3%,?,-1%
CCc1ccc(-c2cc(C)no2)cc1S(=O)(=O)N1CCC(C)CC1,-5%,?,-15%,-29%,-11%
COc1ccc(C2CC(=O)Oc3c(C(CCN4CCN(c5ccccc5)CC4)c4ccc(N(C)C)cc4)c(OC)cc(OC)c32)cc1 (stereo not drawn),1%,10µM*,7%,9.3µM*,-16%
CCOc1ccc(Nc2cc(=O)oc3ccccc23)cc1,-35%,1.7µM*,-4%,1.3µM*,11%
O=C(O)c1cc([N+](=O)[O-])ccc1N1CCCCC1,3%,?,8%,17%,-5%
CN(CC(=O)Nc1ccc(F)c(F)c1F)C1CCCCC1,8%,69%,3%,/,-3%
Fc1ccc(C(c2nnnn2C2CCCCC2)N2CCCC2)cc1 (stereo not drawn),7%,-33%,1%,13µM*,-3%
O=C(N/N=C/c1ccc(O)cc1)c1cccc(C(F)(F)F)c1,-9%,12%,?,20%,-3%
SMILES,NS1 inh,Pf growth 96h,SARS PLP yeast,Pf growth 48h,RE007 growth inh
COCCNC(=O)C(c1ccncc1)N(Cc1ccccc1)C(=O)Cn1nnc2ccccc21 (stereo not drawn),/,?,-2%,144%,-15%
Cc1c(OCC(=O)NC2CC(C)(C)NC(C)(C)C2)ccc2c1oc(=O)c1ccccc12,-10%,3.3µM*,3%,3.7µM*,-1%
CCCOc1ccc(N2C(=O)CC(SCC(N)C(=O)OCC)C2=O)cc1 (stereo not drawn),-7%,?,-23%,?,?
O=C(c1ccc(Br)cc1)N1CCC(C(=O)N2CCN(Cc3ccccc3)CC2)CC1,-8%,-13%,1%,-22%,-7%
CCc1ccc(-c2cc(C)no2)cc1S(=O)(=O)N1CCN(c2cc(C)ccc2C)CC1,20%,11%,0%,13µM*,2%
CNS(=O)(=O)c1ccc(NS(=O)(=O)c2ccccc2F)cc1,/,?,-5%,4%,-6%
Cc1nc2ccc(NC(=O)c3cc(S(=O)(=O)N(C)c4ccccc4)ccc3Cl)cc2s1,?,0.37µM*,0%,1.3µM*,3%
COc1cccc(Oc2ccc(C(F)(F)F)cc2NC(=O)C2=COCCO2)c1,5%,7.4µM*,-2%,?,0%
Oc1ccc(C[C@@H]2CNCCN2CC2CCCCC2)cc1,/,?,5%,?,-1%
Cc1ccc(S(=O)(=O)N2CCCC2CNC(=O)C(=O)NC2CCCC2)cc1 (stereo not drawn),/,?,-7%,-11%,0%
CCn1c(=O)n(CC)c2cc(NC(=O)C(C)c3ccccc3)c(Br)cc21 (stereo not drawn),-19%,6%,-1%,?,-10%
CC(C)NC(=S)N=Nc1c(O)[nH]c2ccc(C(C)C)cc12,10%,?,8%,8.3µM*,12%
Cc1c(C)n2c(SCC(=O)N3CCCCC3)nnc2[nH]c1=O,/,?,5%,7%,-12%
COC(=O)[C@H](CC(C)C)NC(=O)N1CCCCC1,0%,20%,1%,14%,-3%
COc1cccc(-c2nc(CS(=O)(=O)CC(=O)NCCc3cc(OC)ccc3OC)c(C)o2)c1,-8%,13µM*,4%,-28%,12%
COc1ccc(/C=C/C(=O)NC(=S)NNC(=O)c2cc(OC)c(OC)c(OC)c2)cc1,0%,?,1%,15µM*,25%
Cc1c(C(=O)Nc2ccncc2)sc2nc(-c3ccc(F)cc3)cn12,-43%,2.3µM*,-4%,2.3µM*,-11%
Cc1nnc(C)c2c(C)n(-c3ccc(Cl)c(N)c3)c(C)c12,2%,13µM*,-4%,-28%,-19%
O=C(N/N=C/c1sc(=O)n(Cc2ccc(Br)cc2)c1Cl)c1ccco1,11%,2.6µM*,-7%,3.7µM*,-11%
O=c1c2ccccc2c(C=Nc2ccc(S(=O)(=O)N3CCCCC3)cc2)c(O)n1-c1ccc(Cl)cn1,7%,4%,-4%,-6%,9%

# Compound activity from PubChem BioAssay.
